From PubChem BioAssay AID1159580 (chemical genetic matrix, 2015)
In all, about 5,500 compounds went through this assay and about 2,000 (36%) were called active. About 18% were inconclusive and are not listed. Rule as the data show it: active = normalized growth mostly below about 0.91 (no sharp cut-off); inconclusive = no clear call, values can overlap the other calls; inactive = mostly above about 0.92. Some of the results follow.

Assay: chemical genetic growth profiling, strain panel (AID 1159580);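 also: tested at 20 µM; growth read once vehicle control cultures reached saturation at 30 °C; 1 = growth at the plate median or of vehicle wells; lower values mean less growth of the strain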
Settings: growth OD

Measured: normalized growth

COc1ccc2c(c1OC)C(=O)O[C@@H]2[C@H]1c2cc3c(cc2CCN1C)OCO3
inactive: S. cerevisiae deletion strains, locus YJR075W, strain HOC1, active compounds read low 1.02 | S. cerevisiae deletion strains, locus YKL009W, strain mrt4, active compounds read low 1.03 | S. cerevisiae deletion strains, locus YKL068W, active compounds read low 1.02 | S. cerevisiae deletion strains, locus YKL085W, strain MDH1 (second series), active compounds read low 1.04 | S. cerevisiae deletion strains, locus YKL085W, strain MDH1, active compounds read low 1.04 | S. cerevisiae deletion strains, locus YKL160W, strain elf1, active compounds read low 0.974 | S. cerevisiae deletion strains, locus YKL190W, strain CNB1, active compounds read low 1.02 | S. cerevisiae deletion strains, locus YKR001C, strain vps1, active compounds read low 1.03 | S. cerevisiae deletion strains, locus YKR026C, strain gcn3, active compounds read low 0.998 | S. cerevisiae deletion strains, locus YKR091W, strain srl3, active compounds read low 0.997 | S. cerevisiae deletion strains, locus YLL001W, strain dnm1, active compounds read low 0.994 | S. cerevisiae deletion strains, locus YLL026W, active compounds read low 0.992 | S. cerevisiae deletion strains, locus YLL041C, strain sdh2, active compounds read low 1 | S. cerevisiae deletion strains, locus YLR027C, strain aat2, active compounds read low 0.996 | S. cerevisiae deletion strains, locus YLR039C, strain RIC1, active compounds read low 1.07 | S. cerevisiae deletion strains, locus YLR058C, strain SHM2, active compounds read low 1.02 | S. cerevisiae deletion strains, locus YLR102C, strain apc9, active compounds read low 1.01 | S. cerevisiae deletion strains, locus YLR113W, strain HOG1, active compounds read low 0.991 | S. cerevisiae deletion strains, locus YLR221C, strain rsa3, active compounds read low 0.983 | S. cerevisiae deletion strains, locus YLR258W, strain gsy2, active compounds read low 0.988 | S. cerevisiae deletion strains, locus YLR262C, strain YPT6 (second series), active compounds read low 0.98 | S. cerevisiae deletion strains, locus YLR262C, strain YPT6, active compounds read low 1.04 | S. cerevisiae deletion strains, locus YLR268W, strain sec22, active compounds read low 1.01 | S. cerevisiae deletion strains, locus YLR320W, strain mms22, active compounds read low 0.967 | S. cerevisiae deletion strains, locus YLR330W, strain CHS5, active compounds read low 1.02 | S. cerevisiae deletion strains, locus YLR342W, strain FKS1 (second series), active compounds read low 1.06 | S. cerevisiae deletion strains, locus YLR342W, strain FKS1, active compounds read low 0.984 | S. cerevisiae deletion strains, locus YLR357W, strain rsc2, active compounds read low 0.998 | S. cerevisiae deletion strains, locus YLR370C, strain arc18, active compounds read low 1 | S. cerevisiae deletion strains, locus YLR371W, strain rom2, active compounds read low 1.02 | S. cerevisiae deletion strains, locus YLR384C, strain iki3, active compounds read low 0.983 | S. cerevisiae deletion strains, locus YLR418C, strain cdc73, active compounds read low 1.02 | S. cerevisiae deletion strains, locus YML016C, strain PPZ1, active compounds read low 1.01 | S. cerevisiae deletion strains, locus YML032C, strain rad52, active compounds read low 1.03 | S. cerevisiae deletion strains, locus YML120C, strain ndi1, active compounds read low 0.985 | S. cerevisiae deletion strains, locus YML124C, strain tub3, active compounds read low 1.02 | S. cerevisiae deletion strains, locus YMR058W, strain fet3, active compounds read low 0.998 | S. cerevisiae deletion strains, locus YMR078C, strain ctf18, active compounds read low 1.03 | S. cerevisiae deletion strains, locus YMR125W, strain sto1, active compounds read low 0.988 | S. cerevisiae deletion strains, locus YMR129W, active compounds read low 1 | S. cerevisiae deletion strains, locus YMR205C, strain PFK2, active compounds read low 0.971 | S. cerevisiae deletion strains, locus YMR223W, strain ubp8, active compounds read low 1.03 | S. cerevisiae deletion strains, locus YMR231W, strain pep5, active compounds read low 0.993 | S. cerevisiae deletion strains, locus YMR263W, strain SAP30, active compounds read low 1.01 | S. cerevisiae deletion strains, locus YMR307W, strain GAS1, active compounds read low 1.09 | S. cerevisiae deletion strains, locus YNL067W, strain RPL9B, active compounds read low 1.01 | S. cerevisiae deletion strains, locus YNL071W, strain lat1, active compounds read low 0.997 | S. cerevisiae deletion strains, locus YNL128W, strain TEP1, active compounds read low 1.02 | S. cerevisiae deletion strains, locus YNL153C, strain GIM3, active compounds read low 1.01 | S. cerevisiae deletion strains, locus YNL183C, strain NPR1, active compounds read low 0.953 | S. cerevisiae deletion strains, locus YNL209W, strain ssb2, active compounds read low 0.993 | S. cerevisiae deletion strains, locus YNL233W, strain BNI4, active compounds read low 1.02 | S. cerevisiae deletion strains, locus YNL248C, strain rpa49, active compounds read low 0.999 | S. cerevisiae deletion strains, locus YNL250W, strain rad50, active compounds read low 1.02 | S. cerevisiae deletion strains, locus YNL271C, strain bni1, active compounds read low 1.01 | S. cerevisiae deletion strains, locus YNL298W, strain CLA4, active compounds read low 1.03 | S. cerevisiae deletion strains, locus YNL307C, strain MCK1, active compounds read low 1.02 | S. cerevisiae deletion strains, locus YNL322C, strain KRE1 (second series), active compounds read low 0.99 | S. cerevisiae deletion strains, locus YNL322C, strain KRE1, active compounds read low 1.01 | S. cerevisiae deletion strains, locus YNR049C, strain mso1, active compounds read low 0.996 | S. cerevisiae deletion strains, locus YNR052C, strain pop2, active compounds read low 1.02 | S. cerevisiae deletion strains, locus YOL006C, strain TOP1, active compounds read low 1.04 | S. cerevisiae deletion strains, locus YOL012C, strain htz1 1.03 | S. cerevisiae deletion strains, locus YOL147C, strain pex11, active compounds read low 1.02 | S. cerevisiae deletion strains, locus YOR001W, strain rrp6, active compounds read low 0.998 | S. cerevisiae deletion strains, locus YOR061W, strain CKA2, active compounds read low 1.02 | S. cerevisiae deletion strains, locus YOR069W, strain VPS5, active compounds read low 1.02 | S. cerevisiae deletion strains, locus YOR070C, strain gyp1, active compounds read low 0.984 | S. cerevisiae deletion strains, locus YOR080W, strain dia2, active compounds read low 0.987 | S. cerevisiae deletion strains, locus YOR083W, strain WHI5, active compounds read low 0.985 | S. cerevisiae deletion strains, locus YOR106W, strain vam3, active compounds read low 0.972 | S. cerevisiae deletion strains, locus YOR136W, strain idh2, active compounds read low 1.02 | S. cerevisiae deletion strains, locus YOR144C, strain elg1, active compounds read low 1.02 | S. cerevisiae deletion strains, locus YOR184W, strain ser1, active compounds read low 1.04 | S. cerevisiae deletion strains, locus YOR231W, strain MKK1, active compounds read low 0.994 | S. cerevisiae deletion strains, locus YOR265W, strain rbl2, active compounds read low 0.996 | S. cerevisiae deletion strains, locus YOR270C, strain vph1, active compounds read low 1.01 | S. cerevisiae deletion strains, locus YOR290C, strain snf2, active compounds read low 0.989 | S. cerevisiae deletion strains, locus YOR316C, strain cot1, active compounds read low 1.02 | S. cerevisiae deletion strains, locus YPL051W, strain arl3, active compounds read low 0.976 | S. cerevisiae deletion strains, locus YPL055C, strain LGE1, active compounds read low 1.03 | S. cerevisiae deletion strains, locus YPL078C, strain atp4, active compounds read low 1 | S. cerevisiae deletion strains, locus YPL106C, strain sse1, active compounds read low 0.976 | S. cerevisiae deletion strains, locus YPL240C, strain hsp82, active compounds read low 0.995 | S. cerevisiae deletion strains, locus YPL241C, strain CIN2, active compounds read low 1.01 | S. cerevisiae deletion strains, locus YPL256C, strain CLN2, active compounds read low 0.971 | S. cerevisiae deletion strains, locus YPR119W, strain clb2, active compounds read low 1.02 | S. cerevisiae deletion strains, locus YPR141C, strain kar3, active compounds read low 1.03 | S. cerevisiae deletion strains, locus YPR163C, strain tif3, active compounds read low 1.03 | S. cerevisiae deletion strains, locus YPR167C, strain met16, active compounds read low 1.02 | S. cerevisiae deletion strains, strain wtn01, active compounds read low 1.02 | S. cerevisiae strains, strain wild type, active compounds read low 1.01
